Compounds with a hit are over-represented: about 11% of the library has one in this group of screens.
G9a inh: inhibitors of human histone lysine methyltransferase G9a. Q96KQ7. G9a H3K9 monomethylation, AlphaScreen, 2 h. Potency, µM (top dose mostly 102 µM), for the others: at the highest dose activity, negative = inhibition, actives largely listed as inhibitors. hit rate 8.8% among 350,000. AID 504332; further: on the % scale 0 is the no-effect control and ±100 the full control effect; nearly all actives have a fitted effect of over 75% in size
Target sequence (Q96KQ7 913-1193 limits assumed): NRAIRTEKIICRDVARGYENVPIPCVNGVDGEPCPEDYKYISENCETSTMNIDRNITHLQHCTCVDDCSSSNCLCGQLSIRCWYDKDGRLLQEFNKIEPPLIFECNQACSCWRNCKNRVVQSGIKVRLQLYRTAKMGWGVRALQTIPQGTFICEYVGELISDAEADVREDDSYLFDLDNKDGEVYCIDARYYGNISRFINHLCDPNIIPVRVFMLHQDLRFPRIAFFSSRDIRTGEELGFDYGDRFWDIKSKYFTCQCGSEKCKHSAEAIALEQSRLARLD
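Using a bead-based AlphaScreen, monomethylated H3K9 product from 2 h room-temperature reactions (G9a 20 nM, peptide 500 nM, SAM 20 uM) was detected with 0.5 ug/mL rabbit anti-H3K9me1 antibody.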
BAZ2B block: blocks human BAZ2B. AlphaScreen BAZ2B-H3K14Ac peptide displacement. Potency, µM (titrated, usually from 114 µM), inactives show at the highest dose activity change, negative = inhibition, hits mostly inhibitors. hit rate 4.4% among 360,000. Q9UIF8; further: on the % scale 0 is the no-effect control and ±100 the full control effect; nearly all actives have a fitted effect of over 60% in size
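AlphaScreen displacement of biotin-H3(5-23)K14Ac peptide (50 nM final) from BAZ2B (50 nM final) in PBS pH 7.4, 0.01% Tween-20; complex preformed 30 min RT, then compounds (top 110 uM) 30 min RT, beads 20 min dark.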
L3MBTL1 block: L3MBTL1 (human) inhibition; AlphaScreen L3MBTL1–H3K9me1 peptide binding; Potency, µM (doses to about 57.1 µM), inactives show at the highest dose activity, negative = inhibition, most hits filed as inhibitors; hit rate 0.66% among 230,000; AID 485360; further: on the % scale 0 is the no-effect control and ±100 the full control effect; nearly all actives have a fitted effect of over 60% in size
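L3MBTL1 50 nM + b-AHA-H3(1-15)K9me1 75 nM, 30 min RT; compound added, 30 min RT; streptavidin donor/Ni-chelate acceptor beads 10 ug/mL each final, 30 min RT dark; AlphaScreen read.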
HP1b chromo inh: HP1-beta chromodomain-methylated histone interaction inhibition; AID 540317; Potency, µM (top dose mostly 114 µM), inactives show at the top dose activity change, negative = inhibition, usual class: inhibitors; P83916; hit rate 0.56% among 390,000; AlphaScreen HP1-beta / biotin-H3K9me3 peptide binding; further: nearly all actives have a fitted effect of over 70% in size
Target sequence (P83916 whole entry, looked up): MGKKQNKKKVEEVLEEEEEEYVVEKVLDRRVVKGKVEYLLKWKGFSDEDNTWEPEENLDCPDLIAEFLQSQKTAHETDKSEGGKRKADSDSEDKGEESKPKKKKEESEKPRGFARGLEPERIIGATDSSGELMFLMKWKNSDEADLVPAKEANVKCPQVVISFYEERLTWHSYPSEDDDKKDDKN
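Compound inhibition of the preformed complex between 50 nM HP1-beta and 50 nM biotinylated H3K9me3 peptide was read by AlphaScreen. Buffer was PBS pH 7.4 with 0.01% Tween-20. Incubations ran 30 min at room temperature, with 10 ug/mL donor/acceptor beads.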
JMJD2A Tudor inh: inhibitors of human JMJD2A Tudor domain. O75164. AlphaScreen JMJD2A-Tudor / H3K4me3 peptide binding. Potency, µM (series often up to 114 µM), for inactives: at the highest dose activity change, negative = inhibition, actives largely listed as inhibitors. hit rate 4.4% among 390,000; further: on the % scale 0 is the no-effect control and ±100 the full control effect; nearly all actives have a fitted effect of over 50% in size
Starred values were filed as active, the others as inactive; ? = inconclusive; / = not tested or not shown; [ ] = another dose, or the depositor's remark. The call rests on the fitted dose curve; in most records, active means well fitted inhibition curve with a large enough effect; inconclusive means small, poorly fitted or top-dose-only effect; inactive means no such curve, though single readings can be large or run the other way. Potency means the concentration at half of the fitted maximal effect.

SMILES | G9a inh | BAZ2B block | L3MBTL1 block | HP1b chromo inh | JMJD2A Tudor inh
CC1Cc2cc(/C(O)=C3/C(=O)C(=O)N(CCCn4ccnc4)C3c3ccncc3)ccc2O1 (stereo not given) | / | ? | 6% | 33% | -23%
CC(=O)Oc1cccc(N2C(=O)c3cccc4c([N+](=O)[O-])ccc(c34)C2=O)c1 | 40µM* | 3% | 6% | 29% | 2%
CCCCn1c(N)c(N(CC(C)C)C(=O)COc2cc(C)ccc2Cl)c(=O)[nH]c1=O | -5% | -6% | -5% | 18% | -11%
COc1cc([N+](=O)[O-])cc(/C=N/NC(=O)CC#N)c1O | 50µM* | 8.9µM* | / | / | /
CC(=O)N1CCN(c2ccc(NCc3ccc(C)s3)cc2)CC1 | 45µM* | 10% | ? | -14% | ?
CCOC(=O)COc1ccc(/C=C/[N+](=O)[O-])c(OCC(=O)OCC)c1 | 71µM* | -24% | 4% | 12% | -5%
CC(=O)N(Cc1ccc(F)cc1)C1=C(NCCc2ccccc2)C(=O)c2ccccc2C1=O | 28µM* | 14µM* | / | -68% | 20µM*
COc1ccc(CNC(=O)Cn2c(SCC(=O)N(C)c3ccccc3)nc3ccccc32)cc1 | 14%[59 µM] | -14% | / | 35% | -33%
Cc1ccc(C(=O)c2sc(Nc3ccccc3F)c(S(=O)(=O)c3ccccc3)c2N)c(C)c1 | -28%[59 µM] | ? | / | -9%[57 µM] | ?
COc1ccc(C2Nc3ccccc3-n3c(-c4ccccc4)c4c(=O)n(C)c(=O)n(C)c4c32)cc1 (stereo not given) | -9%[59 µM] | ? | / | 26% | -14%
CCc1cnc2c(c1SCCC(C)C)c(=O)n(C)c(=O)n2C | 26%[59 µM] | 75% | / | 59% | 43%
Oc1ccc(N2CCN(Cc3cc4c(cc3Br)OCCO4)CC2)cc1 | 1.8µM* | 40µM* | / | ? | 35µM*
O=C(CN1CCCC1)Nc1ccc(F)c(Cl)c1 | / | ? | / | -21% | 22µM*
CC1=NOC(=O)/C1=C\c1ccc(-c2ccccc2Br)o1 | 7.1µM* | 25µM* | / | ? | 20µM*
Cc1nc2nc(SCC(=O)NC(C)c3ccccc3)nn2c(C)c1Cc1c(F)cccc1Cl (stereo not given) | -4%[59 µM] | -3% | / | 28% | -19%
CCOC(=O)c1ncccc1NC(=O)CC(=O)Nc1cccnc1C(=O)OCC | / | / | / | 20% | 13µM*
O=C1c2cccnc2C(Nc2ccc(Br)cc2Br)N1Cc1cccs1 (stereo not given) | -24% | -24% | -10% | / | /
O=c1nc2s/c(=C\c3ccc(-c4ccccc4[N+](=O)[O-])o3)c(=O)n2nc1-c1ccccc1 | ? | 10µM* | 2.2µM* | 31% | 3%
Cc1cc(C)n2nc(C(=O)OCC(=O)c3cc(C)n(C)c3C)nc2n1 | 45µM* | 50µM* | ? | -6% | 56µM*
O=C1OC(c2ccc(Cl)cc2)=C/C1=C/c1cccnc1 | 56µM* | -21% | / | 8% | -11%
Oc1cc(CNCc2ccccc2)c(O)cc1CNCc1ccccc1 | / | / | / | 32µM* | 7.9µM*
C=CCOc1ccccc1CN1CCCCCC1 | / | ? | 1% | ? | 1.4µM*
CCCc1cc(SCC(=O)Nc2c(C)n(C)n(-c3ccccc3)c2=O)n2c(nc3ccccc32)c1C#N | 7.9µM* | 28% | / | 43% | 27%
Clc1ccccc1-c1nnc2sc(-c3cccs3)nn12 | 35µM* | 6% | -4% | -14% | -21%
Cc1nnc2ccc(-c3ccc(NC(=O)c4ccco4)cc3)nn12 | 35µM* | -20% | / | 14% | -5%
SMILES | G9a inh | BAZ2B block | L3MBTL1 block | HP1b chromo inh | JMJD2A Tudor inh
C=CCN1CCN(C(c2ccc(OC)c(OC)c2)c2nnnn2C(C)(C)C)CC1 (stereo not given) | 50µM* | 79µM* | -2% | 50% | 0%
O=C(c1ccc2c(c1)N(Cc1ccccc1)C(=O)c1ccccc1S2(=O)=O)N1CCN(Cc2ccccc2)CC1 | -45%[59 µM] | -32% | / | 22% | -28%
CCOc1ccc(-c2c(C)nn3c(C)c(C(=O)Nc4ccccc4C(=O)OC)cnc23)cc1OCC | 6%[59 µM] | -18% | / | -17% | -21%
COc1ccc(C)cc1Nc1cc(C)nc(C)n1 | 5%[59 µM] | -3% | / | 58% | 2%
CC1CCCCN1S(=O)(=O)c1cc2c3c(c1)CC(=O)N3CCC2 (stereo not given) | 0%[59 µM] | -1% | / | 23% | 0%
Cc1nc2c(c(C)c1CCC(=O)Nc1ccc(F)cc1)c(=O)n(C)c(=O)n2C | 12%[59 µM] | -12% | / | 46% | 0%
Cc1cc(O)c(/C=N/Nc2ccc(F)cc2)c(=O)o1 | 4.5µM* | -33% | 0% | 30% | ?
O=C(O)c1cccc(NC(=S)N/N=C/c2ccccn2)c1 | 50µM* | 3.5µM* | 20µM* | 14% | 25µM*
COc1ccccc1NS(=O)(=O)c1cc(NC(=O)Nc2cccc(C)c2)ccc1N1CCCCC1 | 25µM* | -3% | -8% | ? | -24%
O=C(COc1ccccc1)N1CCN(S(=O)(=O)c2cccs2)CC1 | 3%[12.7 µM] | 12% | / | 21% | 5%
CN(CCOc1ccc(Cl)c(Cl)c1)Cc1ccccc1 | / | ? | 11% | -23% | 20µM*
CCOc1ccc(CCNC(=O)c2cc3c(s2)-c2c(C)cccc2OC3)cc1 | 0%[59 µM] | 7% | / | 33% | -4%
Nc1sc(-c2ccccc2)c(Cc2ccccc2)c1C(=O)O | 50µM* | / | / | ? | ?
C=CCNC(=O)CC1C(=O)NCCN1Cc1ccc(-c2ccccc2)cc1 (stereo not given) | 56µM* | -26% | -2% | 46% | -25%
CCOC(=O)c1cnc2ccc(OC)cc2c1Nc1ccc2c(c1)OCCO2 | ? | ? | -25% | -16% | ?
COc1ccc2nc(NC(=O)CSc3n[nH]c(N)n3)sc2c1 | 56µM* | 6% | -6% | 13% | -25%
O=C(O)Cc1csc(Nc2cccc(Cl)c2)n1 | -14%[59 µM] | -37% | -10% | 16% | -24%
O=C(Cn1cc(SCc2ccc(F)cc2)c2ccccc21)N1CCCCC1 | -1%[59 µM] | -26% | / | 49% | 3%
COCCNC(=O)c1ccc2c(c1)N(Cc1cc(C)ccc1C)C(=O)c1ccccc1S2(=O)=O | -27%[59 µM] | -12% | / | 30% | -29%
Cc1nc2ccc(NC(=O)c3ccc(Cl)c([N+](=O)[O-])c3)cc2s1 | ? | 15% | 8% | 14% | -13%
Cc1coc2c(C)c3oc(=O)c(CCC(=O)NCCc4ccc(Cl)cc4)c(C)c3cc12 | 4%[59 µM] | 2% | / | 40% | 8%
COc1cccc(CN(C)C(=O)c2cccc(S(=O)(=O)N3CCN(Cc4ccccc4)CC3)c2)c1OC | -30% | ? | -1% | 15% | -18%
Cc1cc2nc(-c3ccc(SCc4ccc(C(=O)O)cc4)nc3)[nH]c2cc1C | 32µM* | 32µM* | -3% | 2% | ?

Screens (PubChem)
